The campaign covered roughly 300,000 compounds. About 22,000 (7.3%) were called active. Inconclusive results (about 2%) are left out. The sample as a whole holds a higher share of actives than the screen did. Unmarked numbers belong to inactive results. Rule as the data show it: active = activity score below about -60%; inconclusive = mostly about -28% to -61%; inactive = positive scores.
Test: Activators working through SNCA 5'UTR binding (MLPCN) (AID 1814)
Conditions: alpha-synuclein 5'UTR reporter, activators screen; active compounds read low; tested at 7.5 µM

| Structure (SMILES) | activity score |
| --- | --- |
| CCN1CCN(C(=O)CSc2ccc(C)cc2)CC1 | -69.7% (active) |
| O=C(Nc1cccc(-c2nnc(-c3ccccc3)o2)c1)C1CCCO1 (stereo unspecified) | -126% (active) |
| Cc1cc(-c2n[nH]c(=S)n2/N=C/C(Br)=C/c2ccccc2)n[nH]1 | -235% (active) |
| Cc1ccc(CN2C(=O)N/C(=C/c3cc(C)n(-c4ccccn4)c3C)C2=O)cc1 | -88.6% (active) |
| CCCCNc1ccc(C(=O)Nc2cccc(C)n2)cc1[N+](=O)[O-] | -102% (active) |
| CC(=O)Nc1ccc(NC(=O)COc2ccc(S(=O)(=O)NC(C)c3ccccc3)cc2)cc1 (stereo unspecified) | -147% (active) |
| O=C(NC1CCCCC1)c1ccc(-c2ccc(Cl)cc2)o1 | -150% (active) |
| COc1ccc(-c2cn3ccc(C)cc3n2)cc1 | 92.2% |
| Cc1ccc(NC(=O)C(=O)NCc2ccco2)c(C)c1 | -101% (active) |
| CC(=O)c1ccc(Oc2cc(C)nc(-n3nc(C)cc3C)n2)cc1 | 80.1% |
| O=C(/C=C/Sc1ncn[nH]1)c1ccc(Cl)cc1 | -73.9% (active) |
| COc1ccccc1/C=N/Nc1nc(C)c(C(C)=O)s1 | -154% (active) |
| CC(C)CC(=O)N/C(N)=N/c1nc2ccccc2s1 | -93.4% (active) |
| CC(C)c1ccc(Nc2ncccc2C#N)cc1 | -111% (active) |
| COc1cc(NC(=O)c2cccs2)ccc1NC(=O)c1ccccc1Cl | -62.1% (active) |
| Cc1sc(NC(=O)C2=COCCO2)c(C#N)c1C | -110% (active) |
| Cc1ccc(N=C2NC(=O)c3cccc([N+](=O)[O-])c32)cc1 | -141% (active) |
| O=C(Cc1c(F)cccc1Cl)Nc1ncc([N+](=O)[O-])s1 | -133% (active) |
| S=C(Nc1ccc(Br)cc1Cl)N1CCC2(CC1)OCCO2 | -70.7% (active) |
| O=[N+]([O-])c1ccc2c(c1)C(O)n1nc(-c3ccccc3)nc1S2 (stereo unspecified) | -63.3% (active) |
| COc1ccccc1C1C2=C(COC2=O)Nc2cc3c(cc21)OCO3 (stereo unspecified) | 98.1% |
| CCC(=O)Oc1cccc(C(=O)Nc2ccc(-c3nnc(-c4ccco4)o3)cc2)c1 | -227% (active) |

| Structure (SMILES) | activity score |
| --- | --- |
| Cc1cc(-n2nc(C)cc2C)n2ncc(-c3ccccc3)c2n1 | -73.6% (active) |
| COc1ccc(Cc2nnc(NC(=O)c3ccc(OC)cc3OC)s2)cc1 | -62.4% (active) |
| CCC(NC(=O)c1cc(COc2ccc(F)c(F)c2)on1)c1ccncc1 (stereo unspecified) | -78.1% (active) |
| COc1ccc2nc(Nc3nc(-c4cc5ccccc5oc4=O)cs3)sc2c1 | -131% (active) |
| Cc1cccc(N=Nc2c(O)[nH]c3ccc(F)cc23)c1 | -147% (active) |
| C=CCNC(=O)c1ccc2c3n(nc2c1)-c1ccc(C)cc1CO3 | -197% (active) |
| COc1cccc(/C=C/C(=O)Nc2ccc3c(c2)OCCO3)c1 | -94% (active) |
| CC(C)CCC(C)NC(=O)c1ccc2nccnc2c1 (stereo unspecified) | -75.9% (active) |
| COc1ccc2nc(NC(=O)NC3CCCCC3)sc2c1 | -186% (active) |
| COc1ccc(C(=O)Nc2cc(C)c(NC(=O)c3ccccc3OC)cn2)cc1 | -115% (active) |
| Cc1cc(NC(=O)CSc2nc3c(cc2C#N)CCCCC3)no1 | -104% (active) |
| COc1ccc(/C(O)=C2/C(=O)C(=O)N(CCCN(C)C)C2c2ccccc2)cc1OC (stereo unspecified) | -86.9% (active) |
| c1ccc(CN2CCC(N=C3NN=C(c4ccc5c(c4)OCCO5)CS3)CC2)cc1 | -223% (active) |
| C=CCc1c(C)nc2cc(-c3ccccc3)[nH]n2c1=O | -102% (active) |
| CCC(=O)NC(=Nc1nc2ccccc2s1)NC(=O)CC | -101% (active) |
| CCCCOc1ccc(CSC(=N)N)cc1[N+](=O)[O-] | -91.9% (active) |
| CN(C)CCCN(C(=O)c1ccc(S(=O)(=O)N2CCCCCC2)cc1)c1nc2ccc(Br)cc2s1 | 75.3% |
| Cc1cccc(C(=O)NC(=S)N(C)C2CCCCC2)c1 | -74.3% (active) |
| C/C(=N/Nc1nc(-c2ccccc2)c(CC(=O)O)s1)c1ccccc1 | -168% (active) |
| O=C(Nc1cccc(-c2nc3ncccc3o2)c1)c1ccco1 | -72.9% (active) |
| O=C(Nc1ccccc1)c1cc2ccccc2[nH]1 | -180% (active) |
| O=C(Cn1c(=S)nc2ccccn21)N1CCc2ccccc2C1 | -96.2% (active) |

| Structure (SMILES) | activity score |
| --- | --- |
| COC(=O)Cc1[nH]n(-c2nc3ccccc3s2)c(=O)c1C(C)=Nc1ccc(OC)cc1 | 68.9% |
| O=C(NCCCn1ccnc1)c1cc(-c2ccccc2)on1 | -632% (active) |
| CCOC(=O)/C(C#N)=C/c1ccc(OCC(=O)Nc2ccccc2)c(OC)c1 | -119% (active) |
| CCOc1cc(/C=N/Nc2cc(C)nc3ccc(C)cc23)ccc1O | -66.2% (active) |
| O=C(c1cc(COc2ccc(F)c(F)c2)on1)N1CCOCC1 | -68.2% (active) |
| Cc1ccc(NC(=S)NC2CCCC2)cc1 | -65.1% (active) |
| Cc1ccc(C(=O)NNC(=O)c2cccs2)cc1 | -65.9% (active) |
| c1ccc2c(C[n+]3csc4ccccc43)cccc2c1 | -83.3% (active) |
| COc1ccc(-c2cc3n(n2)CCc2nc4ccccc4n2-3)cc1 | -137% (active) |
| CN(C(=O)CSc1nnnn1-c1ccccc1)C1CCCCC1 | -63.1% (active) |
| COc1ccc2oc(-c3cccc(NC(=O)CSc4ccc(Cl)cc4)c3)nc2c1 | -97.9% (active) |
| CCOC(=O)/C(C#N)=C/c1ccc(N2CCCCC2)cc1 | -72.9% (active) |
| O=[N+]([O-])c1ccc2c(c1)Nc1nc3ccccc3nc1N2 | -94.2% (active) |
| COc1cc(/C=C2/C(=O)ON=C2C)ccc1OCc1ccccc1F | -183% (active) |
| CCOc1ccc(N/C=C/C(=O)c2cc(OC)c(OC)c(OC)c2)cc1 | -117% (active) |
| COc1ccc(/C=C/C(=O)Nc2cccnc2)cc1OC | -72.4% (active) |
| COc1ccc(N2CCN(C(=O)c3cccs3)CC2)cc1 | -69.4% (active) |
| COc1cc(CN2CCC(C(N)=O)CC2)ccc1OCc1ccccc1 | -111% (active) |
| S=c1nc(C23CC4CC(CC(C4)C2)C3)nc2sccn12 | -162% (active) |
| c1ccc(-n2ncc3c2ncn2c(C4CCCCC4)nnc32)cc1 | -128% (active) |
| Cc1c(C(=O)NC2CCCCC2)oc2ccccc12 | -82.5% (active) |
| Cc1cc(/C=C2/SC(=O)N(CC(=O)OC(C)C)C2=O)c(C)n1C | -159% (active) |

| Structure (SMILES) | activity score |
| --- | --- |
| Cn1c(CCCOc2ccc(Cl)cc2Cl)n[nH]c1=S | -63.6% (active) |
| CC(C)(C)c1ccc(C(=O)NNC(=O)Cc2ccccc2)cc1 | -84.3% (active) |
| CC(=O)N(C)c1ccc(NC(=O)Nc2cccc3ccccc23)cc1 | -70.7% (active) |
| Cc1ccnc(NC(=O)c2ccc(Cl)c([N+](=O)[O-])c2)c1 | -78.7% (active) |
| c1ccc(-c2nccc(-c3ccc(-n4cnc5ccccc54)cc3)n2)nc1 | -88% (active) |
| S=C(Nc1ccc2c(c1)OCO2)N1CCCC1 | -93.7% (active) |
| CCN(CC)C(=O)CSc1nc2ccccc2o1 | -63.8% (active) |
| CCCc1cc(=O)[nH]c(SCC(=O)c2c(N)n(CC(C)C)c(=O)n(C)c2=O)n1 | 88.3% |
| Cc1cccc(C(=O)Nc2ccc(C(=O)/C=C/c3cccs3)cc2)c1 | -92.4% (active) |
| Cc1[nH]n(C(N)=S)c(=O)c1N=Nc1ccc(Cl)cc1Cl | -112% (active) |
| Cc1ccc(O)c(NC(=O)c2cc(-c3ccco3)on2)c1 | -184% (active) |
| COC(=O)c1c(NC(=O)c2ccccc2F)sc2c1C(C(=O)OC)CC2 (stereo unspecified) | -72.4% (active) |
| COc1ccc(-c2cn3ccsc3n2)cc1 | -105% (active) |
| CC(C)c1ccc(NC(=O)NC2CCCCC2)cc1 | -244% (active) |
| N#CC1=C(N)Oc2cc(O)ccc2C1C1CCCCC1 (stereo unspecified) | -65.6% (active) |
| FC(F)(F)Oc1ccc(-c2cn3cccnc3n2)cc1 | -80.4% (active) |
| O=C(/C=C/c1ccc(Cl)c([N+](=O)[O-])c1)c1ccc(O)cc1 | -156% (active) |
| Cc1c(C(=O)NCC2CCCO2)sc2nc(-c3ccccc3)cn12 (stereo unspecified) | -102% (active) |
| Cc1c(NC(=O)c2cc(-c3ccc(Cl)s3)nc3ccccc23)c(=O)n(-c2ccccc2)n1C | -105% (active) |
| Nc1scc(-c2ccncc2)c1Cl | -79.4% (active) |
| S=c1[nH]nc(-c2cccnc2)n1/N=C/C(Cl)=C\c1ccccc1 | -177% (active) |
| CCCCCc1ccc(-c2ccc(OCC)cc2)nc1 | 79.7% |

| Structure (SMILES) | activity score |
| --- | --- |
| N#Cc1ccccc1NC(=O)c1ccc2c(c1)OCO2 | -87.9% (active) |
| CS(=O)(=O)C1=NN2C(=N)/C(=C\c3ccc(OCCOc4ccccc4)cc3)C(=O)N=C2S1 | -73.6% (active) |
| Cc1sc2ncnc(Sc3nc4ccccc4s3)c2c1C | -71% (active) |
| O=c1c2c(-c3ccccc3)ccnc2[nH]n1-c1ccccc1 | -127% (active) |
| S=C(NCCC1=CCCCC1)Nc1ccccc1 | -122% (active) |
| COc1ccc(-n2nc(C(=O)NCC(=O)N3CCN(c4ccccc4OC)CC3)c3ccccc3c2=O)c(OC)c1 | -64% (active) |
| COc1ccc2nc(N3CCCC(O)C3)c(C#N)cc2c1 (stereo unspecified) | -114% (active) |
| COc1ccc(NC(=O)CCS(=O)(=O)c2cc3c(cc2Cl)NC(=O)CO3)cc1OC | -91.8% (active) |
| O=C(N/N=C/C=C/c1ccco1)c1cccs1 | -86.4% (active) |
| CC(C)C(=O)Nc1ccc2c(c1)oc1ccccc12 | -225% (active) |
| Fc1ccc2nc(Nc3nc4c(s3)CCCC4)sc2c1 | -206% (active) |
| CCOC(=O)c1c(C)nc(-c2ccccc2)nc1NC(=O)C(C)C | -83.8% (active) |
| Nn1c(SCc2ccccc2)nnc1C1CCCCC1 | -110% (active) |
| OCCN1CCN(C(=S)c2ccc(-c3ccccc3)cc2)CC1 | 88% |
| CCS(=O)(=O)Nc1ccc(C(=O)NCCSc2ccccc2)cc1 | -92.6% (active) |
| O=C(CN1C(=O)S/C(=C\c2ccccc2Cl)C1=O)NC1C=CS(=O)(=O)C1 (stereo unspecified) | -83.8% (active) |
| COc1cc(OC)cc(C(=O)Nc2ccc(-c3nc4ccccc4o3)c(O)c2)c1 | -61.8% (active) |
| CC(=O)Nc1ccc(NC(=O)COc2ccccc2C(=O)Nc2cccc(Cl)c2Cl)cc1 | 41.1% |
